Screening data as filed in PubChem BioAssay.
Hits are enriched below; roughly 1.2% of the tested compounds scored in any of these assays.
gsp antag = gsp mutant antagonism; Potency, µM (highest dose often 76.9 µM), for inactives: at the top dose activity change, negative = inhibition, actives largely listed as inhibitors; AID 624288; 340,000 tested, 0.4% active; gsp-mutant cells, cAMP HTRF, 30 min; calls by dose curve; cell line not stated here;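 further: intracellular cAMP measured with PDE inhibitor Ro 20-1724 present during compound exposure; potency means the concentration at half of the fitted maximal effect; on the % scale 0 is the no-effect control and ±100 the full control effect; nearly all actives have a fitted effect of over 65% in size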
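Cells, 2000/well, grown 16–24 h in DMEM 10% FBS with 0.5 mg/ml G418, then compounds plus […] (300 uM addition stock), 30 min at 37C. cAMP read by HTRF (cAMP-d2 and anti-cAMP antibody-K in lysis buffer) after 30 min RT.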
RXFP1 antag = RXFP1 (human) relaxin receptor antagonism. Q9HBX9. HEK293-RXFP1, relaxin-stimulated cAMP HTRF, 30 min; stronger effect = lower value. activity change, negative = inhibition, % at 57.5 µM. 350,000 tested, 0.59% active. AID 1259400;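 active means activity change of -60% or lower, but not beyond a set lower limit; inconclusive means change between -60% and -40%, or beyond the set limit; inactive means change above -40%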; further: on the % scale 0 is the no-effect control and ±100 the full control effect
Target sequence (Q9HBX9 whole entry, looked up): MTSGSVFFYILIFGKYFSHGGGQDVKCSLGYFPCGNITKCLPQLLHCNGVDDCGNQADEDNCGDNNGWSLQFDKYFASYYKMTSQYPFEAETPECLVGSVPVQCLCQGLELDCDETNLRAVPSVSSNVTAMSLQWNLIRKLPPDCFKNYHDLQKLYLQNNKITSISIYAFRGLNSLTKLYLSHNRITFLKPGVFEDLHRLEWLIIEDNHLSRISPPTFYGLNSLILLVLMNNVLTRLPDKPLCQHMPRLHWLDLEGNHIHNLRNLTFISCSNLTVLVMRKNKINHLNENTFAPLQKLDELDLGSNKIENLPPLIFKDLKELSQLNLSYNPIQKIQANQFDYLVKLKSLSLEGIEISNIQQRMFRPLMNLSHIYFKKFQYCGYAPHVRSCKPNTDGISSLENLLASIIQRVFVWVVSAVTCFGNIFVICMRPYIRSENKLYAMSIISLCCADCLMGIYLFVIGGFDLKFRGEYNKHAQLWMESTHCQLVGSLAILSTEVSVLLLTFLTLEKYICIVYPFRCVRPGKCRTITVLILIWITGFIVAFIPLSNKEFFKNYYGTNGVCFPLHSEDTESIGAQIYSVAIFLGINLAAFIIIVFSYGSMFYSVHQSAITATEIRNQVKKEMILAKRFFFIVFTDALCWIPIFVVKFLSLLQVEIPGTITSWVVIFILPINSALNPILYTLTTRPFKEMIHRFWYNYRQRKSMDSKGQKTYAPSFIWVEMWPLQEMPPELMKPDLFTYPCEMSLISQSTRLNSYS
gsp agonist = gsp mutant agonism | gsp mutant cells, cAMP HTRF, 30 min | Potency, µM (doses to about 76.9 µM), for the others: top-dose activation (cAMP increase), usual class: activators | 340,000 tested, 0.13% active | AID 624287; active means well fitted activation curve with a large enough effect; inconclusive means small, poorly fitted or top-dose-only effect, or another doubt; inactive means no such curve, though single readings can be large or run the other way; cell line not stated here;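 further: phosphodiesterase inhibitor Ro 20-1724 added with compounds to block cAMP breakdown; potency means the concentration at half of the fitted maximal effect; nearly all actives have a fitted effect of over 60% in size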
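Cells in DMEM/10% FBS with G418 were pretreated with compounds in DMSO plus […] (300 uM stock) for 30 min at 37C. cAMP was measured by HTRF (cAMP-d2 plus anti-cAMP antibody-K) after 30 min at room temperature.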
RXFP1 ag = RXFP1 (human) receptor agonism | 370,000 tested, 0.3% active | Potency, µM (doses to about 57.5 µM), without a hit: top-dose activation, hits mostly activators | HEK293T-RXFP1 cAMP TR-FRET, 30 min; response scale: percent of porcine relaxin response, buffer zero | AID 2676 | Q9HBX9; further: potency means the concentration at half of the fitted maximal effect; on the % scale 0 is the no-effect control and ±100 the full control effect; nearly all actives have a fitted effect of over 60% in size
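Agonist response is measured as cAMP accumulation in an RXFP1-transfected HEK293T line under PDE4 inhibition. Values are scaled between buffer-only and 29 nM porcine relaxin, and EC50s come from standard Hill equation fits.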
CCT modulator = modulators of cytosolic chaperonin (CCT/TRiC) activity; purified chaperonin ATPase assay, HTRF ADP detection, 30 min; activity change, % (no concentration beside the values), hits read low; 360,000 tested, 0.3% active; AID 651819; in the data active means activity change below about -30%; further: on the % scale 0 is the no-effect control and ±100 the full control effect
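TRiC at 40 or 20 nM final (batch-dependent) in 30 mM Tris pH 7.4, 100 mM KCl, 5 mM MgCl2, 1 mM DTT, with compound at single 76 uM and 10 uM ATP, 30 min at 37 deg C. ADP detected by HTRF Transcreener, 665/615 ratio.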
Mm-Cpn inhibitor = inhibitors of Methanococcus maripaludis chaperonin TRiC (MmCpn); Potency, µM (highest dose often 76.9 µM), for inactives: at the highest dose activity, negative = inhibition, hits mostly inhibitors; purified Mm-Cpn ATPase, ADP Transcreener TR-FRET; 330,000 tested, 0.031% active; further: potency means the concentration at half of the fitted maximal effect; on the % scale 0 is the no-effect control and ±100 the full control effect; nearly all actives have a fitted effect of over 80% in size
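ATPase turnover read by TR-FRET ADP competition (Eu cryptate antibody/ADP-d2, 665/590 nm): 10uM ATP final, 25nM Mm-CPN final, 30 min 37degC after 10-min compound preincubation, pH 7.4 Tris/KCl/MgCl2/DTT buffer.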
Starred values were filed as active, the others as inactive; [ ] = another dose, or the depositor's remark. Unless noted, the call rests on the fitted dose curve; in most records, active means well fitted curve in the direction sought with a large enough effect; inconclusive means small, poorly fitted or top-dose-only effect, or another doubt; inactive means no such curve, though single readings can be large; an effect the other way counts as inactive or inconclusive.

How did S=c1nc(SCc2ccccc2)[nH]c2ccccc12 do in these assays?
gsp antag: -3%; RXFP1 antag: 16; gsp agonist: 52%[15.4 µM]; RXFP1 ag: 28µM*; CCT modulator: -2; Mm-Cpn inhibitor: -10%

How did Cc1c(C(=O)NC2CCCCC2C)oc2ccccc12 (stereo not given) do in these assays?
gsp antag: 7.1µM*; RXFP1 antag: -6; gsp agonist: inconclusive; RXFP1 ag: 0%; CCT modulator: -2; Mm-Cpn inhibitor: 4%

How did C/C(=N\Nc1cc(C)nc(-c2ccccc2O)n1)c1ccccc1O do in these assays?
gsp antag: 45µM*; RXFP1 antag: 13; gsp agonist: 23%; RXFP1 ag: -1%; CCT modulator: -1; Mm-Cpn inhibitor: 1%

Results for COc1ccc(OC)c(C2C(C(=O)Nc3nc4ccccc4s3)=C(C)NC3=C2C(=O)CCC3)c1 (stereo not given) ?
gsp antag: 32µM*; RXFP1 antag: -3; gsp agonist: -15%; RXFP1 ag: 3%; CCT modulator: 1; Mm-Cpn inhibitor: 0%

Results for C[C@@H]1ON(C)[C@H]2C[C@H]3c4[nH]c5ccc(-c6ccc7c(c6)OCO7)cc5c4CCN3C[C@@H]12 ?
RXFP1 antag: -1; gsp agonist: -24%; CCT modulator: -73*

What do the screens show for `CCOC(=O)N1CCN(c2ccc(C(C)=O)cc2F)CC1`?
gsp antag: -7%; RXFP1 antag: 1; gsp agonist: -52%; RXFP1 ag: 0%; CCT modulator: 1; Mm-Cpn inhibitor: 4%

How did COC(CNC(=O)c1ccc(-n2c(=S)[nH]c3ccccc3c2=O)cc1)OC do in these assays?
gsp antag: -13%; RXFP1 antag: -75*; gsp agonist: 11%[15.4 µM]; RXFP1 ag: 0%; CCT modulator: 2; Mm-Cpn inhibitor: 1%

Results for O=C(CSc1nc(-c2ccc(Cl)cc2)[nH]c(=O)n1)Nc1cccc(Cl)c1 ?
gsp antag: -13%; RXFP1 antag: -70*; gsp agonist: 6%[15.4 µM]; RXFP1 ag: 0%; CCT modulator: -6; Mm-Cpn inhibitor: 3%

How did O=C1c2[nH]nc(-c3ccccc3O)c2C(c2ccccc2F)N1Cc1ccco1 (stereo not given) do in these assays?
gsp antag: -17%; RXFP1 antag: -7; gsp agonist: inconclusive; RXFP1 ag: 1%; CCT modulator: -1; Mm-Cpn inhibitor: 2%

What do the screens show for `COc1ccccc1S(=O)(=O)Cc1ccc(C(=O)N2CCN(c3cc(Cl)ccc3C)CC2)o1`?
RXFP1 ag: 0%

Results for CCOC(=O)c1cc(-c2ccc(OC)cc2)nn1-c1ccc(C(=O)O)cc1 ?
gsp antag: 35µM*; RXFP1 antag: -8; gsp agonist: -3%; RXFP1 ag: -4%; CCT modulator: 2; Mm-Cpn inhibitor: -3%

What do the screens show for `Cc1cc2ccccc2n1CCNC(=O)c1ccc(S(=O)(=O)N2CCOCC2)cc1`?
gsp antag: -13%; RXFP1 antag: -3; gsp agonist: -50%; RXFP1 ag: 7%; CCT modulator: -5; Mm-Cpn inhibitor: 32µM*

Results for CCS(=O)(=O)N1CCN(c2ccccc2)CC1 ?
gsp antag: 9%; RXFP1 antag: 2; gsp agonist: 27%[15.4 µM]; RXFP1 ag: 3%; CCT modulator: -40*; Mm-Cpn inhibitor: 1%

What do the screens show for `NC(=O)c1cc(S(=O)(=O)NCC2CCC(C(=O)Nc3ccc(Cl)cc3)CC2)cs1` (stereo not given)?
RXFP1 ag: 1%

What do the screens show for `NC(=O)CSc1nnc(-c2cccc(S(=O)(=O)N3CCCCC3)c2)o1`?
gsp antag: 4%; RXFP1 antag: 9; gsp agonist: 20%; RXFP1 ag: 5%; CCT modulator: -57*; Mm-Cpn inhibitor: -2%

Results for CCCCC(O)/C=C(C)/C=C/C=C/C(=O)N1CCCC1=O (stereo not given) ?
RXFP1 antag: -10

Results for C[C@@H](C(=O)Nc1ccc2ccccc2c1)[C@H]1C[C@]1(C)[C@H](NS(=O)(=O)c1ccc(-c2ccccc2)cc1)c1ccccc1 ?
gsp antag: 3%; RXFP1 ag: 3%; CCT modulator: -1; Mm-Cpn inhibitor: -7%

What do the screens show for `COc1ccc(-c2csc(N3CCN(C(=O)c4ccco4)CC3)n2)cc1`?
gsp antag: 50µM*; RXFP1 antag: -6; gsp agonist: -97%; RXFP1 ag: 1%; CCT modulator: 0; Mm-Cpn inhibitor: -11%

How did Cc1ccc2c(c1)nnn2C1CCN(S(=O)(=O)c2ccc3ccccc3c2)CC1 do in these assays?
gsp antag: -11%; RXFP1 antag: -12; gsp agonist: -29%; RXFP1 ag: 1%; CCT modulator: -1; Mm-Cpn inhibitor: -3%

How did Cc1ccc(C)c(S(=O)(=O)C(C#N)c2nc3ccccc3nc2N2CCOCC2)c1 (stereo not given) do in these assays?
gsp antag: 25µM*; RXFP1 antag: -8; gsp agonist: 22%; RXFP1 ag: 3%; CCT modulator: 1; Mm-Cpn inhibitor: 3%

Results for CCOc1ccc(C2CC(=O)Nc3nc(SCc4ccccc4C)[nH]c(=O)c32)cc1OC (stereo not given) ?
RXFP1 antag: -13; RXFP1 ag: 0%

How did Cc1ccc(C2=NOC(=O)/C2=C\C=C\c2ccccc2)cc1 do in these assays?
gsp antag: -11%; RXFP1 antag: -108*; gsp agonist: 12%[15.4 µM]; RXFP1 ag: -2%; CCT modulator: -4; Mm-Cpn inhibitor: 1%

Results for CC(C)(C)c1ccc2c(c1)OC(C(=O)N/N=C\c1ccc(-c3cccc(C(=O)O)c3)o1)CO2 (stereo not given) ?
gsp antag: -25%; RXFP1 antag: -74*; gsp agonist: 11%; RXFP1 ag: 4%; CCT modulator: 0; Mm-Cpn inhibitor: 1%

What do the screens show for `COc1ccc(C(=O)Nc2ccc(Cl)c(S(=O)(=O)N3CCOCC3)c2)cc1`?
gsp antag: inconclusive; RXFP1 antag: inconclusive; gsp agonist: 29%; CCT modulator: 1; Mm-Cpn inhibitor: 1%

How did CCOC(=O)C1CCC(CN(Cc2cccc(Br)c2)S(=O)(=O)c2ccc(Cl)cc2)CC1 (stereo not given) do in these assays?
RXFP1 antag: -16; RXFP1 ag: 3%

How did O=C(O)c1cccc(-c2ccc(/C=N/NC(=O)C3COc4ccccc4O3)o2)c1 (stereo not given) do in these assays?
gsp antag: -22%; RXFP1 antag: 1; gsp agonist: -5%[15.4 µM]; RXFP1 ag: 1%; CCT modulator: -1; Mm-Cpn inhibitor: -4%

How did Cc1ccc(N2CC(C(=O)NC3CC3)CC2=O)cc1Cl (stereo not given) do in these assays?
gsp antag: -4%; RXFP1 antag: 11; gsp agonist: 10%[15.4 µM]; RXFP1 ag: 0%; CCT modulator: 1; Mm-Cpn inhibitor: 3%

Results for Cc1cccc(S(=O)(=O)Nc2nc3ccccc3nc2Nc2ccc3c(c2)OCO3)c1 ?
gsp antag: 28µM*; RXFP1 antag: 7; gsp agonist: 19%[15.4 µM]; RXFP1 ag: 0%; CCT modulator: 0; Mm-Cpn inhibitor: 2%
